Data taken from PubChem BioAssay (NCATS).
Inconclusive results are not listed. The list shows a part of the results. A call without a number means that no potency is given here. Activity calls are given as the source filed them. Unless noted, calls follow the shape of the dose curve; as a rule, active = well fitted curve in the direction sought with a large enough effect; inconclusive = small, poorly fitted or top-dose-only effect, or another doubt; inactive = no such curve, though single readings can be large; an effect the other way counts as inactive or inconclusive.

Legend:
[1] = qHTS Assay for Identification of Small Molecule Antagonists for NFkB Signaling Pathway (AID 895; active = well fitted inhibition curve with a large enough effect in the signal ratio, with a control signal flat, not every such curve was filed as active; the % refers to the signal ratio; also: potency is read from the fitted curve at half-maximal effect)
How it was run: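 ME-180 NFkB-bla cells (beta-lactamase under NFkB response element), plated overnight, treated with compound then 10 pM TNF alpha (about EC50) for 5 hrs at 37 C. LiveBLAzer FRET read at 460/530 nm emission, 405 nm excitation.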

[2] = biological target: Guanine nucleotide-binding protein G(i) subunit alpha-1 (Homo sapiens) (UniProt P63096); assay: qHTS Assay for Inhibitors of RGS12 GoLoco Motif Activity (Green Fluorophore) (AID 879);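 also: negative values mean loss of peptide binding seen as reduced polarization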
How it was run: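 Fluorescence polarization assay: 50 nM Gαi1 with 10 nM FITC-labeled RGS12 GoLoco peptide in 10 mM Tris pH 7.5, 150 mM NaCl, 0.1 mM GDP, 0.05% NP40, 10 min at room temperature with compound.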

[3] = biological target: Muscarinic acetylcholine receptor M1 (Rattus norvegicus) (UniProt P08482); assay: qHTS Assay for Antagonists of Acetylcholine Muscarinic M1 Receptor: Measurement of IP-One Response (AID 944); also: potency is read from the fitted curve at half-maximal effect; nearly all actives have a fitted effect of over 75% in size
How it was run: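 M1-CHO (rat), 2000 cells/well, overnight recovery; cpd 10 min; carbachol EC80 (200 nM), 30 min, HEPES buffer + 50 mM LiCl pH 7.4; IP-One HTRF, Ex 337, Em 620/665 nm.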

[4] = biological target: Glucocorticoid receptor (Homo sapiens) (UniProt P04150); assay: qHTS assay for small molecule agonists of glucocorticoid receptor signaling (AID 588532; active = well fitted curve in the direction sought with a large enough effect in the signal ratio, with a control signal flat; the % refers to the signal ratio); settings: HeLa MMTV-bla, beta-lactamase ratio, agonist, 18 h; stronger effect = higher value; percent of dexamethasone control, DMSO zero
How it was run: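 HeLa GRE-bla reporter cells; 18 h compound exposure at 37 C; 2 h CCF4 loading at room temperature; fluorescence at 460 and 530 nm; EC50 by Hill equation.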

[5] = biological target: Peroxisome proliferator-activated receptor gamma (Homo sapiens) (UniProt P37231); assay: qHTS assay for small molecule antagonists of peroxisome proliferator-activated receptor gamma signaling (AID 588537; active = well fitted inhibition curve with a large enough effect in the signal ratio, with a control signal flat, not every such curve was filed as active; the % refers to the signal ratio;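 also: reporter cells co-stimulated with 50 nM rosiglitazone agonist during compound treatment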)
How it was run: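 PPARγ-UAS-bla HEK293 cells (3000/well) in 1% charcoal/dextran-stripped FBS are treated with compound, then stimulated with 50 nM rosiglitazone for 16 h at 37 °C. Read-out is CCF4 β-lactamase fluorescence after 2 h at RT. IC50 comes from Hill fits normalised to rosiglitazone and DMSO.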

[6] = qHTS assay for cell viability of HEK293 cells (AID 743288); settings: ATP luminescence (CellTiter-Glo), 18 h; max response: stronger effect = lower value; also: nearly all actives have a fitted effect of over 50% in size
How it was run: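 Environmental chemicals tested in qHTS format against parental HEK293 cells; 18 h treatment, 37 C; read-out ATP luminescence (CellTiter-Glo), 30 min RT development.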

[7] = qHTS assay for cell viability of the p53RE-bla HCT-116 cell line (AID 743292); also: nearly all actives have a fitted effect of over 55% in size
How it was run: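 Viability of compound-treated p53RE-bla HCT-116 cells is taken from ATP-dependent luciferase luminescence. Treatment lasts 16 h at 37 C after a 5 h settling period; detection follows 30 min at room temperature.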

[8] = qHTS assay for small molecule activators of the human pregnane X receptor (PXR) signaling pathway (AID 720659; call rule not given here)
[9] = biological target: Tumor susceptibility gene 101 protein (Homo sapiens) (UniProt Q99816); assay: qHTS Assay for Iinhibitors of HIV-1 Budding by Blocking the Interaction of PTAP/TSG101: Hit Validation (AID 651600); also: nearly all actives have a fitted effect of over 70% in size
How it was run: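 Tsg101 binding domain 10 uM + FITC-PTAP peptide 50 nM (final), 10 mM HEPES pH 7.5/0.15 M NaCl/0.01% Tween 20/3 mM EDTA/0.1 mM TCEP; 20 min RT; FP read, FITC filters.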

[10] = qHTS assay for small molecule antagonists of peroxisome proliferator-activated receptor delta signaling (AID 588535; active = well fitted inhibition curve with a large enough effect in the signal ratio, with a control signal flat, not every such curve was filed as active; the % refers to the signal ratio;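 as to max response: cells co-treated with a PPAR-delta agonist as stimulator during compound exposure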); settings: HEK293T PPARd-UAS-bla, beta-lactamase FRET ratio, 18 h; 460 nm channel
How it was run: (§1)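 Antagonist-mode beta-lactamase reporter (GeneBLAzer PPAR-delta-UAS-bla) in HEK293T cells, 2% charcoal/dextran FBS, 4000 cells/well. Compound titrations, 18 h at 37 C; CCF4 ratio read, IC50 and efficacy from Hill fits.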

[11] = biological target: Peroxisome proliferator-activated receptor delta (Homo sapiens) (UniProt Q03181); assay: as above
How it was run: as §1

[12] = biological target: Peroxisome proliferator-activated receptor gamma (Homo sapiens) (UniProt P37231); assay: qHTS assay for small molecule agonists of peroxisome proliferator-activated receptor gamma signaling (AID 588536; active = well fitted curve in the direction sought with a large enough effect in the signal ratio, with a control signal flat, not every such curve was filed as active; the % refers to the signal ratio)
How it was run: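 Ratiometric blue/green fluorescence (405 nm excitation; 460 and 530 nm emission) from CCF4-loaded HEK293 reporter cells serves as signal. Exposure to test compounds lasts 16 h at 37 C in medium containing 1% charcoal/dextran-treated serum.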

[13] = biological target: Vitamin D3 receptor (Homo sapiens) (UniProt P11473); assay: qHTS assay for small molecule antagonists of vitamin D receptor signaling (AID 588541; calls by dose curve;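 also: receptor activated by calcitriol during compound treatment; series mostly up to about 77 µM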)
How it was run: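 VDR-UAS-bla HEK293T cells in 2% charcoal-stripped FBS were stimulated with 1-alpha,25-dihydroxyvitamin D3 (3 nM final) plus compound for 16 h at 37 C. The beta-lactamase CCF4 readout was normalized to 50 nM agonist and DMSO, and Hill fits gave IC50.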

[14] = qHTS assay for small molecule agonists of retinoid X receptor alpha signaling (AID 588544; calls by dose curve); settings: HEK293T RXRa-UAS-bla, beta-lactamase reporter, 18 h; 530 nm emission
[15] = biological target: Retinoic acid receptor RXR-alpha (Homo sapiens) (UniProt P19793); assay: as above
[16] = biological target: Phosphoglycerate kinase, glycosomal (Trypanosoma brucei brucei) (UniProt P07378); assay: qHTS for inhibitors of Phosphogylcerate Kinase: Hit Validation Screen (AID 686980); settings: TbPGK coupled GAPDH assay, Kinase-Glo luminescence; also: potency is read from the fitted curve at half-maximal effect; nearly all actives have a fitted effect of over 65% in size
How it was run: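 Luminescent ATP detection (Kinase-Glo Plus) follows a 60-minute room-temperature incubation, with wells lacking PGK as controls. Buffer: 100 mM TEA (pH 7.6), 5 mM MgCl2, 0.01% Tween-20. Coupling enzyme GAPDH (100 nM final) supplies unstable 1,3-BPG in-well.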

[17] = biological target: DNA polymerase iota (Homo sapiens) (UniProt Q9UNA4); assay: qHTS for Inhibitors of Polymerase Iota: Confirmatory Assay for Cherry-picked Compounds (AID 720496); settings: Pol iota primer extension, TAMRA/BHQ fluorescence; also: potency is read from the fitted curve at half-maximal effect
How it was run: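 Step 1: 10 nM Pol iota with compound, 15 min, room temperature. Step 2: 50 nM final quenched DNA substrate added. Step 3: fluorescence (ex 525, em 598 nm) read at 0 and after 10 min.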

[18] = biological target: Bifunctional 3'-5' exonuclease/ATP-dependent helicase WRN (Homo sapiens) (UniProt Q14191); assay: qHTS for Inhibitors of WRN Helicase: Confirmatory Assay for Cherry-picked Compounds. (AID 720497); settings: WRN helicase DNA unwinding, fluorescence kinetic; also: potency is read from the fitted curve at half-maximal effect; nearly all actives have a fitted effect of over 65% in size
How it was run: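 Kinetic fluorescence unwinding readout (525/598 nm) of a forked duplex oligonucleotide substrate, 100 nM, with 2 mM ATP and 20 nM WRN. Compounds were added 15 min before substrate at room temperature. Activity was scaled between uninhibited enzyme and buffer-only controls.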

[19] = qHTS for Inhibitors of WRN Helicase: Thiazole Orange DNA Binding Counterscreen (AID 720499);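 also: drop in dye fluorescence marks compound binding to DNA; nearly all actives have a fitted effect of over 60% in size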
How it was run: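 DNA-intercalating dye assay: pintool-added compounds meet 50 nM DNA pre-stained with 100 nM ThO; 15 min at RT; fluorescence 480/530 nm. Inactivity is desired.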

[20] = biological target: DNA polymerase kappa (Homo sapiens) (UniProt Q9UBT6); assay: qHTS for Inhibitors of Polymerase Kappa: Confirmatory Assay for Cherry-picked Compounds (AID 720501); settings: purified Pol-kappa, fluorescent strand-displacement substrate; also: potency is read from the fitted curve at half-maximal effect
How it was run: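 10 nM human Pol-kappa was preincubated with compound 15 min at room temperature, then 50 nM (final) primer/template substrate with TAMRA-labeled reporter strand and BHQ-2-labeled template added. Fluorescence (Ex 525, Em 598 nm) read at 0 and 10 min.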

Chain of Peroxisome proliferator-activated receptor gamma (Homo sapiens) (P37231 whole entry, looked up): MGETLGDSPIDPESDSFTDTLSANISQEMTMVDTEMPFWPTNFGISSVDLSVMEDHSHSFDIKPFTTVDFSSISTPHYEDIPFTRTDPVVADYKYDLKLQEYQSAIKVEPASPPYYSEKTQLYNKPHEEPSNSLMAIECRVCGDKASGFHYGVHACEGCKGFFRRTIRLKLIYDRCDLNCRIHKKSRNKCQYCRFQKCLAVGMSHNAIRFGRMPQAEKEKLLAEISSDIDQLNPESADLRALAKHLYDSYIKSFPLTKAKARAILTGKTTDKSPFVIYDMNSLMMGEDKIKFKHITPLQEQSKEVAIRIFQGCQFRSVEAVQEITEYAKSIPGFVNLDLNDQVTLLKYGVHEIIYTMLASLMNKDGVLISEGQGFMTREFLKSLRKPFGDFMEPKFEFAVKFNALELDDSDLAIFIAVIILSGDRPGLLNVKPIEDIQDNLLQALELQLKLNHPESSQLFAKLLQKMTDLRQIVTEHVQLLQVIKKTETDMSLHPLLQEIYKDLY
Chain of Tumor susceptibility gene 101 protein (Homo sapiens) (Q99816 whole entry, looked up, the tested form may be a part): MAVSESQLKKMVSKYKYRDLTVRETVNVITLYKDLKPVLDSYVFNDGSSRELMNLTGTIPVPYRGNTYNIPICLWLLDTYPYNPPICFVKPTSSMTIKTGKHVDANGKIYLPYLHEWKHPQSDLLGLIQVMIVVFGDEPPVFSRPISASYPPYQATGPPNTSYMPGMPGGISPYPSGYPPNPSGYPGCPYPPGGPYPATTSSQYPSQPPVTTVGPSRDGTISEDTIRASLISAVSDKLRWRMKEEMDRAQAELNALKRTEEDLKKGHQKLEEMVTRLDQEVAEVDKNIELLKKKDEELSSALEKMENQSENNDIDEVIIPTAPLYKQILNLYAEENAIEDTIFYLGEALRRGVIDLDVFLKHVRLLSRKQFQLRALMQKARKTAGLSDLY
Chain of Guanine nucleotide-binding protein G(i) subunit alpha-1 (Homo sapiens) (P63096 whole entry, looked up): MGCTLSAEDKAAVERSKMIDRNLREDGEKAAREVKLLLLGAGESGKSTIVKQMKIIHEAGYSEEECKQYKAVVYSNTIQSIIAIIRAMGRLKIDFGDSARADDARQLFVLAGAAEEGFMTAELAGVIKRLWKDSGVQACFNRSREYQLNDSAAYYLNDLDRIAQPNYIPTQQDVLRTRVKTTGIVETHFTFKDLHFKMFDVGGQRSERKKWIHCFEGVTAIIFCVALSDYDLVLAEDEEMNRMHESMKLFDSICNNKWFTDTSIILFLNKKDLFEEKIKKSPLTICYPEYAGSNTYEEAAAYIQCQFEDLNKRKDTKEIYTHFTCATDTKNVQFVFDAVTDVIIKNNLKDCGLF
Chain of DNA polymerase kappa (Homo sapiens) (Q9UBT6 whole entry, looked up): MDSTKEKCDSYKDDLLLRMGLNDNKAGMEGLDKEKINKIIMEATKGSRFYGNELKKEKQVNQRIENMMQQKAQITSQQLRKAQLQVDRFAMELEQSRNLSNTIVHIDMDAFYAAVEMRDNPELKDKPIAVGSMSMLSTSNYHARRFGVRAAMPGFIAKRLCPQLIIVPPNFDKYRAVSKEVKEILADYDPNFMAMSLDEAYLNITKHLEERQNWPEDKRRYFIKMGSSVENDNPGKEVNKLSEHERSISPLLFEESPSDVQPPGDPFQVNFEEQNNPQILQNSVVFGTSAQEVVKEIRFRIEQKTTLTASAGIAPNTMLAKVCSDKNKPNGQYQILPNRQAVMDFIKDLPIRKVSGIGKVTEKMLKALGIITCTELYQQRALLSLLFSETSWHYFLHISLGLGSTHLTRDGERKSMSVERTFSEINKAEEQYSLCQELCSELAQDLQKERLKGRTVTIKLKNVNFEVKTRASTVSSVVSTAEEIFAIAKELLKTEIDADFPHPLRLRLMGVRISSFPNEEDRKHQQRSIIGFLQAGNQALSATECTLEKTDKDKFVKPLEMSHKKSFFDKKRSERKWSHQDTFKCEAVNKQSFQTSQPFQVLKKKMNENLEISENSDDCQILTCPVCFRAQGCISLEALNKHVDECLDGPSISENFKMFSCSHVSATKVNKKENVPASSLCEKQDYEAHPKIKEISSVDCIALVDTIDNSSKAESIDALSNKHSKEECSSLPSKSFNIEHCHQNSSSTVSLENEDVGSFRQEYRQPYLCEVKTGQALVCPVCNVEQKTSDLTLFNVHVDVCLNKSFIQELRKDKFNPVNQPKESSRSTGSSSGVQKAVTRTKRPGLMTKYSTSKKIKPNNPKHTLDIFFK
Chain of DNA polymerase iota (Homo sapiens) (Q9UNA4 whole entry, looked up): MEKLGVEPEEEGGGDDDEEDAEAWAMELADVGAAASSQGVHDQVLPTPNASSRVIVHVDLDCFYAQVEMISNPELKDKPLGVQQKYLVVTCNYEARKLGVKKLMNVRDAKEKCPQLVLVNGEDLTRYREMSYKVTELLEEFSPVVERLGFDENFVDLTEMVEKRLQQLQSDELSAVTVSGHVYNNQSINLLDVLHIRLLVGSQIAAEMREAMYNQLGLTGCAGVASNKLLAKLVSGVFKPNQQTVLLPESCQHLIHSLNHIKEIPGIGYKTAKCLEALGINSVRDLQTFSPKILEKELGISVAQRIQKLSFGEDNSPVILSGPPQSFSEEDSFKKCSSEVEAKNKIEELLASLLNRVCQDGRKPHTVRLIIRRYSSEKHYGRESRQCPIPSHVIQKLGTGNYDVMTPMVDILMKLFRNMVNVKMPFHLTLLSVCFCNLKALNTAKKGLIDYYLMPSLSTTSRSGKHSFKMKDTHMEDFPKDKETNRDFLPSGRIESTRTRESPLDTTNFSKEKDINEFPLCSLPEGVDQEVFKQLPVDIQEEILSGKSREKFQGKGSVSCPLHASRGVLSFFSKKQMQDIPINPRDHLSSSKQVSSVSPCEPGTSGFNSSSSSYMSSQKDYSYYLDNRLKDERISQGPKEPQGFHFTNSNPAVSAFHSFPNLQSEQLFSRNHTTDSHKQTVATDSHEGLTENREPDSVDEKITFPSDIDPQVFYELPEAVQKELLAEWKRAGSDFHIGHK
Chain of Retinoic acid receptor RXR-alpha (Homo sapiens) (P19793 whole entry, looked up): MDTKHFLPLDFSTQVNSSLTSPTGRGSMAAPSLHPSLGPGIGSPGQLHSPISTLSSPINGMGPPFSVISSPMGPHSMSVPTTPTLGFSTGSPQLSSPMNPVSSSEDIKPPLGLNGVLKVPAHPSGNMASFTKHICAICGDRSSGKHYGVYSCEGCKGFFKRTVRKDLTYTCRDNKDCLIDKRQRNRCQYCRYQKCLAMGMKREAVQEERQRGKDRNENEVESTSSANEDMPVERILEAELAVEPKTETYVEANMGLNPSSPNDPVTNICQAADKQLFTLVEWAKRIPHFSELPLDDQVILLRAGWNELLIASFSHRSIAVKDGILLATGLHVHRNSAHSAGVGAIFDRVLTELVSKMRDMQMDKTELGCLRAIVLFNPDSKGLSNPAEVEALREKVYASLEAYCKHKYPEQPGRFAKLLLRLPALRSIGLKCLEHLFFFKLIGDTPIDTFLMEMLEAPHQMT
Chain of Bifunctional 3'-5' exonuclease/ATP-dependent helicase WRN (Homo sapiens) (Q14191 whole entry, looked up): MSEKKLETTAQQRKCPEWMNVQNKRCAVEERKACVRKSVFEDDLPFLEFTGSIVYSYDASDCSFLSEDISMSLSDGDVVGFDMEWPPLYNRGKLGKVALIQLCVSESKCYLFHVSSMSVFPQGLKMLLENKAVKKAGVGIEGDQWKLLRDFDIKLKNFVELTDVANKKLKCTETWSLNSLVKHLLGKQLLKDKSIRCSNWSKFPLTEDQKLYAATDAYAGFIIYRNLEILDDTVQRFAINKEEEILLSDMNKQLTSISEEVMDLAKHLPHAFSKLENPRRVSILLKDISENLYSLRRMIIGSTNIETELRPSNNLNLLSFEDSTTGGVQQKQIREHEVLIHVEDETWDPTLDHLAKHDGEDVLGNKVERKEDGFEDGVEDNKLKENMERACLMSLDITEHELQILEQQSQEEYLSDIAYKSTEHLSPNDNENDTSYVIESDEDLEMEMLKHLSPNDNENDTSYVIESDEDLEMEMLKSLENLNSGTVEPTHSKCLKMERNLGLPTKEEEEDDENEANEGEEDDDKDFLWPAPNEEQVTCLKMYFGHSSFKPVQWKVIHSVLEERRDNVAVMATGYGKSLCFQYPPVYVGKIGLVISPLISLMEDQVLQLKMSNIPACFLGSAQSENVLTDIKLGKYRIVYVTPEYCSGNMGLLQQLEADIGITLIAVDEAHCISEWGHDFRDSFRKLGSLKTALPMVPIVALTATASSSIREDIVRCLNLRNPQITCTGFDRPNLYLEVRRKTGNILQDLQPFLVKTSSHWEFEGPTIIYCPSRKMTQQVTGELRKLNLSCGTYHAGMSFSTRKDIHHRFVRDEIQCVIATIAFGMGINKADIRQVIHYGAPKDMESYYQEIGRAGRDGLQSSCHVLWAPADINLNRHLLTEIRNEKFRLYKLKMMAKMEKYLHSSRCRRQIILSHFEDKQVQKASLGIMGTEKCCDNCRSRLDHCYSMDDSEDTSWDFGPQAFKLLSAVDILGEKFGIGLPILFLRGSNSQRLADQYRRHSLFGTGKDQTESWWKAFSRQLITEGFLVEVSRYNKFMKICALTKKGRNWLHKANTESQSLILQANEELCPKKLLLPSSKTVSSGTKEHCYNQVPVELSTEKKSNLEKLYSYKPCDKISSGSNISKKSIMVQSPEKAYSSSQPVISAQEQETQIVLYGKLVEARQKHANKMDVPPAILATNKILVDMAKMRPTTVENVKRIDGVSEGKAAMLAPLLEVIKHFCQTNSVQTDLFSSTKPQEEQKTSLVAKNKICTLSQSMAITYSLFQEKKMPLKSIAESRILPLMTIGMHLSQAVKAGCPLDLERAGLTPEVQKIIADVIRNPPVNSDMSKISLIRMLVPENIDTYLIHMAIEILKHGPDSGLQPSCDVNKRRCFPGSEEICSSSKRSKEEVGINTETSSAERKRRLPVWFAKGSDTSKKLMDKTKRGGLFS

N#C[C@@H](Cc1ccc(O)c(O)c1)C(=O)N1CCc2ccccc21
Potency [1]: 10 µM (active)

COC(=O)C1=C(C)NC(C)=C(C(=O)OCCN(C)Cc2ccccc2)[C@@H]1c1cccc([N+](=O)[O-])c1
outcome [2]: inactive
Potency [3]: 17.8 µM (active)

CC1(C)CCC(C)(C)c2cc(C(=O)Nc3ccc(C(=O)O)cc3)ccc21
activation [4]: -10.3% (inactive)
Potency [5]: inactive
max response [6]: 1.87% (inactive)
Potency [7]: inactive
outcome [8]: inactive

CCN(CC)C(=O)c1sc2nc(-c3cccs3)cc(-c3cccs3)c2c1N
Potency [9]: inactive

CC1CCC(C(C)C)C(O)C1 (centres undefined)
max response [10]: 8.18%
outcome [11]: inactive
outcome [12]: inactive
Potency [13]: inactive
max response [14]: -16.3%
outcome [15]: inactive
max response [6]: -1.68% (inactive)
Potency [7]: inactive
outcome [8]: inactive

COc1ccc(-c2nc3c(c(SCC(=O)Nc4ccc(C(=O)O)cc4)n2)Cc2ccccc2O3)cc1
Potency [16]: 3.26 µM (active)
Potency [17]: 4.23 µM (active)
Potency [18]: 7.64 µM (active)
outcome [19]: inactive
Potency [20]: 2.67 µM (active)

COc1cccc2c1C(=O)c1c(O)c3c(c(O)c1C2=O)C[C@@](O)(C(=O)CO)C[C@@H]3OC1CC(N)C(O)C(C)O1 (some centres undefined)
Potency [9]: inactive
